In experiment [1] the target is High affinity nerve growth factor receptor (Homo sapiens) (UniProt P04629). To be noted: at 1 µM.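 Further: each value is the mean percent inhibition of TRKA.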
Experiment [2] concerns the target BDNF/NT-3 growth factors receptor (Homo sapiens) (UniProt Q16620). The following applies: at 0.1 µM.
Experiment [3] has the same target. To be noted: at 1 µM.
The target in experiment [4] is NT-3 growth factor receptor (Homo sapiens) (UniProt Q16288). The following applies: at 0.1 µM.
Experiment [5] shares this target. The following applies: at 1 µM.
Experiment [6] addresses T1, Tyrosine-protein kinase TXK (Homo sapiens) (UniProt P42681).
T1 sequence (whole entry): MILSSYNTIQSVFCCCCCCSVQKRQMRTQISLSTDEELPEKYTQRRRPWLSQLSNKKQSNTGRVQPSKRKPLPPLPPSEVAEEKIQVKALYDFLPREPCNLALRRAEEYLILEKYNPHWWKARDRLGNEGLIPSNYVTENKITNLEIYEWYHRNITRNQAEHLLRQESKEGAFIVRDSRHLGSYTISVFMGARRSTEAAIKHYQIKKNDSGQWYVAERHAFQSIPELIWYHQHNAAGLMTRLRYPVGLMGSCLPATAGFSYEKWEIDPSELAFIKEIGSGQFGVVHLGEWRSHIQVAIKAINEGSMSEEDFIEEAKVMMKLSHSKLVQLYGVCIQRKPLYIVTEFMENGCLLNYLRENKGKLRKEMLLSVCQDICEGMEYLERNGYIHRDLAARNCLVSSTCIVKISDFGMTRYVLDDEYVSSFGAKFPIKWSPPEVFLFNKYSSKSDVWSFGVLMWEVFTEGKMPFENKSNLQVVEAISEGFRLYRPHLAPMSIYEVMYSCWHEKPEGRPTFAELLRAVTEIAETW
The following applies: at 0.1 µM.

The target in experiment [7] is T1, Tyrosine-protein kinase TXK (Homo sapiens). To be noted: at 1 µM.
Experiment [8] addresses Non-receptor tyrosine-protein kinase TYK2 (Homo sapiens) (UniProt P29597). The following applies: at 0.1 µM.
The target in experiment [9] is T2, Dual specificity protein kinase TTK (Homo sapiens) (UniProt P33981).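 Further: reported figures are mean TTK inhibition at 1 µM.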
T2 sequence (whole entry): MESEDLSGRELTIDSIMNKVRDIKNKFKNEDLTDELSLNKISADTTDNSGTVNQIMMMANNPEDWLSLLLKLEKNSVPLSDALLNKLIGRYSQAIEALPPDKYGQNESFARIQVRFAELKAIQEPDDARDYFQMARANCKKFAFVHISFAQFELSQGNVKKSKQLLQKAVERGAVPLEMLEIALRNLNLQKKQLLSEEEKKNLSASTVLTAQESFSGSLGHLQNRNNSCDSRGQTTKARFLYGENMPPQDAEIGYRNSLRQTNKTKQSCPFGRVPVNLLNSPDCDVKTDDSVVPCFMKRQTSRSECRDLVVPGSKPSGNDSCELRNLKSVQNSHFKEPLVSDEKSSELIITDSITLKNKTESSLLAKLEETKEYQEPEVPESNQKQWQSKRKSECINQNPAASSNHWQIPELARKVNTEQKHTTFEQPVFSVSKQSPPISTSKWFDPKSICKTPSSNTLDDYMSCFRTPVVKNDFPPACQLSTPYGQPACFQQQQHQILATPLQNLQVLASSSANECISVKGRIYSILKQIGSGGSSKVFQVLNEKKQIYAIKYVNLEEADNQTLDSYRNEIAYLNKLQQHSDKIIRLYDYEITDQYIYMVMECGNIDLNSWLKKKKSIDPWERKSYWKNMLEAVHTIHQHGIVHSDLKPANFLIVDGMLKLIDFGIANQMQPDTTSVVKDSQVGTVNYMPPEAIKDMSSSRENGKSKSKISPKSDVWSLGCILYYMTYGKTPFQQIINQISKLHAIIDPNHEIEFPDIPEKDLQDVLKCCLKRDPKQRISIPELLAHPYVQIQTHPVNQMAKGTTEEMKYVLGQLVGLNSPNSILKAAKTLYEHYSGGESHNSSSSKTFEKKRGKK
To be noted: at 1 µM.

The target in experiment [10] is T3, Aurora kinase A (Homo sapiens) (UniProt O14965).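 Further: each reported value is a mean percent inhibition of Aurora-A.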
T3 sequence (whole entry): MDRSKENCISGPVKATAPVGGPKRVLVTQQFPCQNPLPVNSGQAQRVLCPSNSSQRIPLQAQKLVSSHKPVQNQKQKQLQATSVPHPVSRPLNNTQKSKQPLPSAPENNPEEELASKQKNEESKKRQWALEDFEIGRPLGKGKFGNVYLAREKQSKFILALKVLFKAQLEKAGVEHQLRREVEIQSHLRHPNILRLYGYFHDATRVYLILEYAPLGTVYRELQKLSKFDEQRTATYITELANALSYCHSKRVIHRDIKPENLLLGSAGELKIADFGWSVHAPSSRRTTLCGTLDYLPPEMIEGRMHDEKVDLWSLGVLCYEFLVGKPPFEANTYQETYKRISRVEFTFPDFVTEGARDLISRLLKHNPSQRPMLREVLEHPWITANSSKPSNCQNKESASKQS
To be noted: at 0.1 µM.

SMILES strings stand for the structures.

Chain of NT-3 growth factor receptor (Homo sapiens) (Q16288 32-839 limits assumed): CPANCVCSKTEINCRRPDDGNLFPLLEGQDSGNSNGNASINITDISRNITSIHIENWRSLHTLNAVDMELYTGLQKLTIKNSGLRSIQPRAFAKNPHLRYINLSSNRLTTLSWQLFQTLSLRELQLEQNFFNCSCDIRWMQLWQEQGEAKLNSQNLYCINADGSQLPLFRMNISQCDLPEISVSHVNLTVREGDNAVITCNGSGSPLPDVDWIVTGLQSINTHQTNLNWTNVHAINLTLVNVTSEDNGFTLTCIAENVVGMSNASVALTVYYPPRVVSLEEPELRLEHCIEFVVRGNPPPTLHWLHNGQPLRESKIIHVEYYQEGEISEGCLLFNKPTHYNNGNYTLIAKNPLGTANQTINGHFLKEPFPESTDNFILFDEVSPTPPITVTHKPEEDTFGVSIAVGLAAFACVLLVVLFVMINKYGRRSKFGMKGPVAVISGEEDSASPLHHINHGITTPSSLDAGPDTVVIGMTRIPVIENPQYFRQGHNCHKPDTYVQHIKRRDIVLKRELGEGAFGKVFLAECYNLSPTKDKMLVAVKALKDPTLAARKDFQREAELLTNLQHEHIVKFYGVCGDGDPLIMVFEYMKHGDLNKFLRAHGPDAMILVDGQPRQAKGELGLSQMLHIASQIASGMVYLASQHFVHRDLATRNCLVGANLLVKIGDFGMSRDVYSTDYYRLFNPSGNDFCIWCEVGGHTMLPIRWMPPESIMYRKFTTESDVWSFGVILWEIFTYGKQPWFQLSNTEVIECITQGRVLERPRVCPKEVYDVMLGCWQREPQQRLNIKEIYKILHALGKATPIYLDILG
Chain of High affinity nerve growth factor receptor (Homo sapiens) (P04629 33-796 limits assumed): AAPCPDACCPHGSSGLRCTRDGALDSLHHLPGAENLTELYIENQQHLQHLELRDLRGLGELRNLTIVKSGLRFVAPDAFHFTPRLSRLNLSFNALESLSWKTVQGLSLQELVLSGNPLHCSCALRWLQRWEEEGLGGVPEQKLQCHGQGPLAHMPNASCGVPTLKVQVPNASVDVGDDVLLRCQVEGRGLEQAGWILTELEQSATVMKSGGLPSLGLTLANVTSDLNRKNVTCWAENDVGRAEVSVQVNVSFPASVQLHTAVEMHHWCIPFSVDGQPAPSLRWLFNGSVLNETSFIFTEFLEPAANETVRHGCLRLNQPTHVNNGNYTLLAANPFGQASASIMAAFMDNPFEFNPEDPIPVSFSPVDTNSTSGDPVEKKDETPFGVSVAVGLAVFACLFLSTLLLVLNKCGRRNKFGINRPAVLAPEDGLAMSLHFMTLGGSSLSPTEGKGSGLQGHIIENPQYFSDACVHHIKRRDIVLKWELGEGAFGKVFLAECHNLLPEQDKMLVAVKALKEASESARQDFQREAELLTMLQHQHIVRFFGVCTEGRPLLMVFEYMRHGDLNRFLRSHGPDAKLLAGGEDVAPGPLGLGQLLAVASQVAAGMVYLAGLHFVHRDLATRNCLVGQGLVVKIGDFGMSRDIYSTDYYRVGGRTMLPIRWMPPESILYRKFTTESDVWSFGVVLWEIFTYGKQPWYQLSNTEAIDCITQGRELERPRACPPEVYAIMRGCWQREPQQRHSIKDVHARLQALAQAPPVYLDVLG
Chain of BDNF/NT-3 growth factors receptor (Homo sapiens) (Q16620 32-822 limits assumed): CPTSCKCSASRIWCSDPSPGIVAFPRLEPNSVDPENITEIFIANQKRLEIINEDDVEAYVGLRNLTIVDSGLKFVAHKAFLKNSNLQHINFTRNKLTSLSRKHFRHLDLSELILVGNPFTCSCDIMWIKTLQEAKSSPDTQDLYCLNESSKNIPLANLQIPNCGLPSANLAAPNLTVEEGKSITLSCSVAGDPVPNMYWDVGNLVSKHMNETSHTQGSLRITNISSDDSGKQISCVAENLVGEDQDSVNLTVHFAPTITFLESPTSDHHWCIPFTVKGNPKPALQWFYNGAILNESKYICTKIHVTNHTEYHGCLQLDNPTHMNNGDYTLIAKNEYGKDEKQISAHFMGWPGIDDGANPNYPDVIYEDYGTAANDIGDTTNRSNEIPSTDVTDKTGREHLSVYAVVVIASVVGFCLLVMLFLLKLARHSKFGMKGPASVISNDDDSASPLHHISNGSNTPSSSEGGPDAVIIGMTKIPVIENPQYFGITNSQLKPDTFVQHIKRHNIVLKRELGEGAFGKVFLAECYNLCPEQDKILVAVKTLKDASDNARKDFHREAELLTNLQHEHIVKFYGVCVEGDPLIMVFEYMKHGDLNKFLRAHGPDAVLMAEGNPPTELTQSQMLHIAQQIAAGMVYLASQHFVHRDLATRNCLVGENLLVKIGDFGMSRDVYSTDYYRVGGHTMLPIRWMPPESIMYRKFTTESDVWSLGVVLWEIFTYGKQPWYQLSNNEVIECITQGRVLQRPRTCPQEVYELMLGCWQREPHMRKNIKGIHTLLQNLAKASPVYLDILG
Chain of Non-receptor tyrosine-protein kinase TYK2 (Homo sapiens) (P29597 whole entry): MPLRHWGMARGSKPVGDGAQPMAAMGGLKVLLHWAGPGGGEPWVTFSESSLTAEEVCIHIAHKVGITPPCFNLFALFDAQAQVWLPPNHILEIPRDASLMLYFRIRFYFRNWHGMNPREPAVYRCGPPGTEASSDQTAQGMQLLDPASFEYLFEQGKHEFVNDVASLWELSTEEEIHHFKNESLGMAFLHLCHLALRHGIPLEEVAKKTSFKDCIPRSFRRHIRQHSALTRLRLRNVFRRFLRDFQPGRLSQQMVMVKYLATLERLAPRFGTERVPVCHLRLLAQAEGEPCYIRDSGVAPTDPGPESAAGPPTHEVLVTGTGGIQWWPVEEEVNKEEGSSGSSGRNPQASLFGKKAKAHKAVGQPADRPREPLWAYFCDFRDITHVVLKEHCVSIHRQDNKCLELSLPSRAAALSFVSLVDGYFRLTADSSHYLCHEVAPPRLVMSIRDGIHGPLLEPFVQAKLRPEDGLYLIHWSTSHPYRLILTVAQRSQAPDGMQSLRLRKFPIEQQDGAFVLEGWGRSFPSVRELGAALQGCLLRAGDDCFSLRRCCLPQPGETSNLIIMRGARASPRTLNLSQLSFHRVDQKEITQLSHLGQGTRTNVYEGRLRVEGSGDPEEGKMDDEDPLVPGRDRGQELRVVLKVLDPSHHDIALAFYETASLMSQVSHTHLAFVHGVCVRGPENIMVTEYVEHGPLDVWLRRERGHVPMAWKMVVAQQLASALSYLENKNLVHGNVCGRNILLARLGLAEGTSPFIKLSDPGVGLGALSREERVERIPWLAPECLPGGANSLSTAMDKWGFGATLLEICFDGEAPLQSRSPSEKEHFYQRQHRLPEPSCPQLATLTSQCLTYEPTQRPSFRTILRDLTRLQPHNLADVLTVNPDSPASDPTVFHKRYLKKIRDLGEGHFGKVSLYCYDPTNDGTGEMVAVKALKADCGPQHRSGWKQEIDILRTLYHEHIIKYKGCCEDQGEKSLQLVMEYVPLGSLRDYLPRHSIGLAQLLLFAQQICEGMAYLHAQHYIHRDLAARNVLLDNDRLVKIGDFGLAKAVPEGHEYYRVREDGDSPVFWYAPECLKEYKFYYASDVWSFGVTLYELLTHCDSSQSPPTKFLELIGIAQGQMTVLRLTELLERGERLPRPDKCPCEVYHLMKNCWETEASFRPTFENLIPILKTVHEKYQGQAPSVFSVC

In the case of `COc1cccc(-n2ncc3c(N/N=C/c4ccncc4)ncnc32)c1`, the inhibition (usually the relative decrease from the control value, in per cent) came to 12.8% in experiment [1]; 7.74% in experiment [2]; 37.6% in [3]; 8.44% in [4]; 36.9% in experiment [5]; 4.8% in experiment [6]. The inhibition is 18.6% in experiment [7], -2.74% in [8], 18.5% in experiment [9] and 12.1% in experiment [10].
Take `CCn1c(-c2nonc2N)nc2c(C#CC(C)(C)O)ncc(OC[C@@H]3CCCN3)c21`: the inhibition in [1] was -3.52%; in experiment [2], -0.66%; in experiment [3] it was 0.79%; in [4], 1.15%; in experiment [5], -0.37%; in [6], -0.98%. The inhibition was 1.67% in [7], -0.97% in experiment [8], 4.1% in experiment [9] and 3.07% in experiment [10].
On to `CCn1c(-c2nonc2N)nc2c(C#CC(C)(C)O)ncc(OCC3CCNCC3)c21`, for which the inhibition in [1] was 2.62%; in experiment [2] it was 3.08%; in experiment [3] it was 1.98%; in [4], 3.15%; in experiment [5], 3.69%; in experiment [6] it was -1.16%. The inhibition is -1.53% in experiment [7], -1.24% in experiment [8], 11.4% in experiment [9] and -1.94% in experiment [10].
`NC(=O)c1sc(-n2cnc3cc(C(F)(F)F)ccc32)cc1OCc1ccccc1Br`: the inhibition in experiment [1] is -0.05%; in experiment [2] it was 3%; in experiment [3] it was 1.49%; in [4] it was 1.41%; in [5] it was 2.25%; in [6], 1.4%. For the same compound, the inhibition in experiment [7] is 3.45%; in [8], 0.53%; in [9], 3.54%; in [10], 1.18%.
For the compound `COc1cccc(COc2cc(-n3cnc4ccccc43)sc2C(N)=O)c1`, the inhibition in experiment [1] is -7.54%; in [2] it was -0.03%; in experiment [3], -0.8%; in experiment [4], -2.79%; in experiment [5], -1.55%; in experiment [6] it was -1.73%. Also, the inhibition in experiment [7] was 2.43%; in [8] it was -1.93%; in [9] it was 4.76%; in experiment [10] it was 2.16%.
In the case of `Fc1ccc(-c2ncn(C3CCNCC3)c2-c2ccnc(Oc3ccccc3)n2)cc1`, the inhibition is 1.69% in experiment [1]; 1.68% in [2]; 2.74% in experiment [3]; 1.74% in experiment [4]; 1.25% in experiment [5]; -5.33% in experiment [6]. Also, the inhibition in experiment [7] is -2.78%; in experiment [8], -1.8%; in experiment [9], 6.14%; in [10] it was -3.42%.
As for `COc1cc(C=NNc2ncnc3c2cnn3Cc2ccccc2)ccc1O`, the inhibition in [1] worked out at 2.96%; in [2], 0.74%; in experiment [3] it was 23.4%; in experiment [4], 0.17%; in experiment [5], 14%; in experiment [6], 1.55%. Further, the inhibition was 19.6% in [7], 3.47% in [8], 3.09% in experiment [9] and 2.88% in experiment [10].
Consider `NS(=O)(=O)c1ccc(-c2ccc3c(NC(=O)C4CC4)n[nH]c3c2)cc1`, for which the inhibition in experiment [1] came out at 0.03%; in [2], 0.8%; in experiment [3], 5.39%; in experiment [4], 2.06%; in [5], 9.04%; in experiment [6] it was 3.28%. Further, the inhibition in [7] was 4.88%; in [8], -5.6%; in experiment [9] it was 7.86%; in experiment [10] it was 3.44%.
In the case of `Cc1cc(-c2ccco2)cc(C)c1/C=C/c1cncc(-c2nn[nH]n2)c1`, the inhibition in experiment [1] is -4.92%; in experiment [2] it was -0.9%; in experiment [3], 4.36%; in [4], -0.6%; in experiment [5] it was 5.53%; in [6], -0.29%. Further, the inhibition in experiment [7] is 4.01%; in experiment [8], 0.06%; in [9], 4.48%; in experiment [10], 3.01%.
Regarding `CCn1c(-c2nonc2N)nc2c(C#CCN)ncc(OCCCN)c21`, the inhibition in [1] is -4.23%; in [2], -0.67%; in experiment [3], -1.3%; in experiment [4], 0.15%; in experiment [5] it was 2.14%; in experiment [6] it was -1.46%. For the same compound, the inhibition was -3.71% in [7], 5.99% in experiment [8], -3.71% in experiment [9] and -1.21% in [10].
`Nc1nonc1-c1nc2cnccc2n1C1CCCCC1`: the inhibition in [1] was -1.13%; in [2], -1.42%; in experiment [3] it was -0.84%; in experiment [4] it was -0.5%; in experiment [5], 0.67%; in [6], -1.24%. Further, the inhibition in [7] is -0.03%; in experiment [8] it was 4.5%; in experiment [9], 4.51%; in [10], -0.63%.
As for `CCn1c(-c2nonc2N)nc2c(C#CC(C)(C)O)nc(O[C@@H](CN)c3ccccc3)cc21`, the inhibition in experiment [1] was 0.16%; in experiment [2], -1.86%; in experiment [3], 1.16%; in experiment [4], -1.62%; in experiment [5] it was 0.7%; in experiment [6] it was 2.06%. Also, the inhibition was 2.31% in [7], 2.96% in experiment [8], 8.72% in experiment [9] and 0.22% in experiment [10].
Regarding `COc1cc2c(cc1Nc1nc(Nc3ccsc3C(N)=O)c3cc[nH]c3n1)N(C(=O)CN(C)C)CCC2`, the inhibition is -0.6% in experiment [2]; 3.59% in experiment [3]; -1.52% in experiment [4]; 3.92% in experiment [5]; -2.39% in experiment [6]; -1.59% in experiment [7]. For the same compound, the inhibition was -8.98% in experiment [8], 36.4% in experiment [9] and 2.03% in experiment [10].
On to `NS(=O)(=O)c1ccc(N/C=C2\C(=O)Nc3ccc4ncsc4c32)cc1`, for which the inhibition was 51.3% in [1]; 19.1% in experiment [2]; 65.9% in experiment [3]; 21.6% in [4]; 66.9% in [5]; -0.44% in experiment [6]. In addition, the inhibition in experiment [7] is 10.8%; in experiment [8] it was 1.37%; in experiment [9], 62.4%; in experiment [10] it was 30%.

(Values after ChEMBL document CHEMBL1961873, “Compounds: GSK PKIS; Assays: Nanosyn kinase panel” (2012).)
